Hits are enriched below; roughly 14% of the tested compounds scored in any of these assays.
MARV entry inh – inhibitors of Marburg virus binding or cell entry; AID 540276; Potency, µM (top dose mostly 37.8 µM), inactives show at the top dose activity change, negative = inhibition, usual class: inhibitors; Marburg virus pseudotyped entry inhibition, cell reporter; 300,000 compounds, 1.8% hits; calls by dose curve; tested in HEK293 cells; further: potency means the concentration at half of the fitted maximal effect
Pf growth 96h – inhibits malaria parasite growth, 96 h. Potency, µM (top dose mostly 28.7 µM), for inactives: at the highest dose activity change, negative = inhibition, usual class: inhibitors. P. falciparum luciferase reporter growth, 96 h. 320,000 compounds, 6.9% hits. AID 504834; further: potency means the concentration at half of the fitted maximal effect
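Readout is luminescence from an integrated firefly luciferase in P. falciparum. Red cells, 2% hematocrit and 0.05% parasitemia final, were cultured with compound through two parasite generations (96 hours) at 37 C, 5% CO2.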
HCV inhibitor – blocks hepatitis C virus | AID 651820 | 340,000 compounds, 3.4% hits | Huh7.5.1 HCVcc-Cre infection, luciferase reporter, 44 h | Potency, µM (series often up to 41.8 µM), inactives show at the highest dose activity change, negative = inhibition, usual class: inhibitors; further: potency means the concentration at half of the fitted maximal effect
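Cells (1,000/well) were plated 4 h before compound, then infected with HCVcc-Cre virus (~0.5 moi). After 44 h further culture, infection was read as luciferase luminescence following a 15 min substrate incubation at room temperature.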
LASV entry inh – inhibitors of Lassa virus binding or cell entry; Lassa virus pseudotype entry inhibition, cell reporter; Potency, µM (top dose mostly 37.9 µM), inactives show at the top dose activity change, negative = inhibition, usual class: inhibitors; 300,000 compounds, 1.2% hits; calls by dose curve; tested in HEK293 cells; further: potency means the concentration at half of the fitted maximal effect; nearly all actives have a fitted effect of over 50% in size
Pf growth 48h – P. falciparum growth inhibition at 48 hours (one generation) | P. falciparum luciferase growth in erythrocytes, 48 h | AID 504832 | Potency, µM (doses to about 28.7 µM), without a hit: top-dose activity change, negative = inhibition, hits mostly inhibitors | 310,000 compounds, 5.9% hits; further: potency means the concentration at half of the fitted maximal effect
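Firefly luciferase activity from engineered P. falciparum reports growth; inhibitors lower the luminescent signal. Cultures contained 2% hematocrit erythrocytes at 0.1% final parasitemia.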
HCMV antiviral – human cytomegalovirus inhibition. HFF cells, HCMV-luciferase reporter, 72 h; active compounds read low. activity change, negative = inhibition, % at 57.5 µM. 410,000 compounds, 4.5% hits; in the data active means activity change below about -60%; inconclusive means no clear call, values can overlap the other calls; inactive means above about -39%
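Cell-based, HFFs, 1000 cells/well, 16 h 37C; cpds in DMSO + HCMV-luc, MOI 1 PFU/cell; 72 h 37C; OneGlo luminescence after 5 min RT; norm. to buffer vs Salinomycin 10uM.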
* hit, by the source's call; ? = inconclusive; nt = no result shown; ! = a repeat was not active; [ ] = remark or other dose. Unless noted, the call rests on the fitted dose curve; in most records, active means well fitted inhibition curve with a large enough effect; inconclusive means small, poorly fitted or top-dose-only effect, or another doubt; inactive means no such curve, though single readings can be large or run the other way. On the % scale 0 is the no-effect control and ±100 the full control effect.

SMILES | MARV entry inh | Pf growth 96h | HCV inhibitor | LASV entry inh | Pf growth 48h | HCMV antiviral
CN1CN=C(N[N+](=O)[O-])N(Cc2ccco2)C1 | 2% | 0% | 5% | -5% | 0% | -7
O=C(N/N=C/c1ccccc1O)C(=O)N1CCCCCC1 | -10%[46.1 µM] | 15% | -17% | ? | -16% | 8
COc1ccc(-c2nc3c(Cl)cc(C(F)(F)F)cn3c2Cc2cccc(F)c2)cc1OC | nt | nt | nt | nt | nt | 8
Cc1cc(Cl)ccc1NC(=S)NCCN1CCOCC1 | -2% | 5.2µM* | 21% | -1% | -2% | ?
CN(C)c1ccc(C=C(C#N)C#N)cc1 | ? | ? | 1% | 16% | 1% | -20
O=C(O)CCn1cc(/C=C2/NC(=S)N(c3ccccc3)C2=O)c(-c2ccccc2)n1 | -2% | 3.7µM* | 7% | 17% | -14% | 15
O=c1[nH]c2ccccc2n1C1CCN(C(c2cccc3ccccc23)c2nnnn2Cc2ccccc2)CC1 (stereo not drawn) | nt | nt | nt | nt | nt | -75*
O=C1C=C(Nc2ccccc2C(=O)O)c2ccccc2C1=O | nt | 0% | 9% | nt | -2% | 0
C=CCn1c(SCC#N)nc2ccccc2c1=O | 0% | -2%[5.75 µM] | ? | 2% | -22% | -9
CCCc1c(-c2ccccc2)ncn1Cc1ccccc1OC | nt | nt | nt | nt | nt | -17
Clc1ccc(/C=N/Nc2ncnc3nc[nH]c23)cc1 | -20%[46.1 µM] | 12µM* | 4% | 14% | ? | 8
Cc1oc(-c2cccs2)nc1CN1CC[C@@](O)(c2ccccc2)[C@H]2CCCC[C@@H]21 | ? | 3% | ? | -11%[46.1 µM] | 0% | 4
CN1CCN(c2ccc(C(N)=O)cc2[N+](=O)[O-])CC1 | 0% | 0% | 0% | 16% | ? | 51
O=C(Nc1ccc(C(=O)OC[C@@H]2CCCN3CCCC[C@H]23)cc1)c1cccc(Br)c1 | 9.2µM* | 2.6µM* | 11µM* | -6% | 1.9µM* | -5
CCn1c(=O)c(C(=O)Nc2ccccn2)c(O)c2ccccc21 | 12%[46.1 µM] | ? | 15% | 29%[46.1 µM] | 5% | 25
Cc1cc(=O)[nH]c(SCC(=O)Nc2ccc3c(c2)CCC3)c1C#N | nt | 0% | -3% | nt | -3% | -77*
COC(=O)C1=C(c2cccc(OCc3ccccc3)c2)C[C@@H]2CC[C@H]1N2C(=O)NCc1ccc(C(F)(F)F)cc1 | nt | 5.2µM* | 10µM* | nt | 13µM* | ?
COc1ccc2c(C=O)c[nH]c2c1 | 0% | 8.3µM* | 6% | 10% | 3% | 3
O=C(c1cccc(S(=O)(=O)N2CCc3ccccc32)c1)N1CCc2ccccc2C1 | nt | 31% | ? | nt | -7% | 20
COc1ccc(-n2nnnc2-c2ccccc2)cc1 | -11% | ? | -5% | -24% | nt | -60*
CCCNC(=O)c1ccc(-n2c(-c3ccccc3)cc3c2CCC(C)C3)cc1 (stereo not drawn) | nt | nt | nt | ? | nt | -99*
c1cncc(-c2nn3c(Cn4nnc5ccccc54)nnc3s2)c1 | 3.3µM* | ? | 21% | 0% | ? | 36
Cc1ccccc1CN1C(=O)c2ccccc2S(=O)c2ccc(C(=O)NCc3ccc(Cl)cc3)cc21 (stereo not drawn) | nt | nt | nt | -19%[46.1 µM] | nt | -5
O=C(NCCN1CCN(C(=O)NC2CCCCC2)CC1)NC1CCCCC1 | -1% | 13µM* | 6% | 7% | 24% | 35
CCOc1ccccc1CNC(=O)C1=C(C)C(=O)OC12CCN(C(C)=O)CC2 | nt | nt | nt | -3%[46.1 µM] | nt | 0
SMILES | MARV entry inh | Pf growth 96h | HCV inhibitor | LASV entry inh | Pf growth 48h | HCMV antiviral
c1ccc(Nc2ccccc2)cc1 | -3% | 39% | 7% | -15%[46.1 µM] | 46% | -20
COC(=O)[C@H](CCSC)NC(=O)Cn1cnc(C(=O)Nc2ccc(C)c(C)c2)n1 | nt | nt | 13% | nt | nt | 65
CCc1cccc(NC(=O)C2CCCN2S(=O)(=O)c2ccc3c(c2)n(C)c(=O)c(=O)n3C)c1 (stereo not drawn) | 2%[46.1 µM] | -8% | 12% | -5%[46.1 µM] | -10% | -22
CCCCNC(=O)c1nc2cc(C)c(C)cc2nc1-c1cccc(Br)c1 | nt | nt | nt | nt | nt | -94*
C=CCC1(CC=C)CCCN1C(=O)c1cc(COc2cccc(OC)c2)on1 | nt | -25% | 14µM* | nt | ? | 0
Cc1ccc(NC(=O)c2ccc(N/N=C/c3cccc(O)c3)c([N+](=O)[O-])c2)cc1 | ? | 5.2µM* | ? | ? | ? | -87*
COc1ccc(C(O)c2ccccc2OP(=O)(N(C)C)N(C)C)cc1 (stereo not drawn) | -23% | -16% | 24% | 5% | -1% | 69
C=CCOc1ccccc1CNc1ccc2c(c1)OCCO2 | ? | -48% | ? | 11µM* | 64% | nt
O=C(c1cc(-c2ccncc2)nc2ccccc12)N1CCN(Cc2ccccc2)CC1 | 7.9µM* | nt | ? | ? | nt | -25
CCCNC(=O)N1[C@H](c2cccs2)[C@@H](C)C(=O)[C@@H](C)[C@@H]1c1cccs1 | 2%[46.1 µM] | nt | nt | -7%[46.1 µM] | nt | 9
CN(C)CCC(c1ccc(Cl)cc1)c1ccccn1 (stereo not drawn) | 2.8µM*! | 6% | ? | -18% | -25% | -16
Cc1ccc(NC(=O)[C@@H]2O[C@H](CO)[C@@H](O)[C@H]2O)cc1C(F)(F)F | nt | nt | nt | nt | nt | 8

High-throughput results deposited in PubChem BioAssay by National Center for Advancing Translational Sciences (NCATS).
